# Only some compounds are listed: those with a hit (about 0.78% of all), similar ones and a draw of the others.
# PI4K2A inh: blocks human PI4K2A kinase activity; 420,000 tested, 0.13% active; purified PI4K2A, ADP-Glo luminescence, 1 h; hits give low values; Q9BTU6; activity change, negative = inhibition, % at 76.9 µM; in the data active means activity change below about -50%; inconclusive means mostly about -30% to -49%
#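 ADP-Glo luminescence measured ADP generated by PI4K2A enzyme (4 ug/mL before mixing) with 1.2 mM PI substrate (pre-mix) and 300 microM ATP (pre-mix). Tris pH7.5 buffer with MgCl2, Triton X-100; 1 h reaction at ambient temperature.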
# GLS inh: blocks human kidney-isoform glutaminase activity. 410,000 tested, 0.21% active. O94925. Potency, µM (top dose mostly 45.5 µM), actives largely listed as inhibitors. GLS enzymatic activity, qHTS titration. AID 624170
# Target sequence (O94925 whole entry, looked up, canonical isoform): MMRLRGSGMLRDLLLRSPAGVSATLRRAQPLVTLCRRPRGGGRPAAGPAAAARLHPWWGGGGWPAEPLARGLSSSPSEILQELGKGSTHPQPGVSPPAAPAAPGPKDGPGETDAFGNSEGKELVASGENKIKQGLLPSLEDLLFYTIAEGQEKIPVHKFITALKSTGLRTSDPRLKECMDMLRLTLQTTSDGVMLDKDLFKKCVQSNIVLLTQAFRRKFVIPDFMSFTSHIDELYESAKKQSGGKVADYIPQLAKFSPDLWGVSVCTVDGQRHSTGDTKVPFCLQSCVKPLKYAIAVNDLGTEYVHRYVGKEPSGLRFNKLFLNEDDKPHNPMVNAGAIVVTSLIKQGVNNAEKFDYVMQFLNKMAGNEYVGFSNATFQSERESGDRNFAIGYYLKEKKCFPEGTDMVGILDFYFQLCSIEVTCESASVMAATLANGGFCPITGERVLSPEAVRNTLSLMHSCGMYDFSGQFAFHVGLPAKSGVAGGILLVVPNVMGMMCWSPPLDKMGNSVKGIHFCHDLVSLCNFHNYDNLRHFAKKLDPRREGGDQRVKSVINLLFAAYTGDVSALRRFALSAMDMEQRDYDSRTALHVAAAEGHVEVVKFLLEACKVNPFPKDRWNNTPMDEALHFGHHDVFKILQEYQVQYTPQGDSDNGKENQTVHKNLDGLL
#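 Coupled fluorescence readout: glutamate oxidase/HRP/Amplex Red detect glutamate formed by hKGA from L-glutamine (1 mM solution added). Buffer 45 mM KH2PO4 pH 8.2, 0.02% Tween-20; reads at t0 and 30 min RT.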
# PINK1 expr mod: changes PINK1 expression | PINK1 immunofluorescence, high-content cytometry, 24 h | Potency, µM (series often up to 76.6 µM), actives largely listed as activators | 410,000 tested, 0.2% active; active means well fitted activation curve with a large enough effect; inconclusive means small, poorly fitted or top-dose-only effect; cell line not stated here; further: nearly all actives have a fitted effect of over 65% in size
#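 Stable cell line treated 24 h with compounds at 5 concentrations (CCCP controls), then fixed and immunostained for PINK1 plus nuclear and cell stains; PINK1 immunofluorescence quantified by laser-scanning microplate cytometry.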
# PGK inhibitor: blocks T. brucei phosphoglycerate kinase; AID 602233; P07378; Potency, µM (top dose mostly 57.5 µM), hits mostly inhibitors; PGK/GAPDH coupled, Kinase-Glo luminescence, 60 min; 380,000 tested, 0.043% active; further: nearly all actives have a fitted effect of over 60% in size
#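 Recombinant glycosomal PGK reaction used 1,3-bisphosphoglycerate generated in-well by GAPDH (100nM final) in 100mM TEA pH 7.6, 5mM MgCl2, 0.01% Tween-20. After 60 minutes at room temperature, ATP was read by Kinase-Glo Plus luminescence end-point.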
# CCT modulator: cytosolic chaperonin activity modulation; purified chaperonin ATPase assay, HTRF ADP detection, 30 min; activity change, % (test concentration not listed), hits read low; 360,000 tested, 0.3% active; AID 651819; in the data active means activity change below about -30%
#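 First, chaperonin was dispensed at 40 nM or 20 nM final depending on batch activity. Next, compounds were pinned at 76 uM and ATP added at 10 uM. After 30 min at 37 °C, ADP detection reagents ran 30 min at ambient temperature.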
# Numbers stand for hits; – = inactive; ? = inconclusive; · = no result given. Unless noted, the call rests on the fitted dose curve; in most records, active means well fitted curve in the direction sought with a large enough effect; inconclusive means small, poorly fitted or top-dose-only effect, or another doubt; inactive means no such curve, though single readings can be large; an effect the other way counts as inactive or inconclusive.
SMILES,PI4K2A inh,GLS inh,PINK1 expr mod,PGK inhibitor,CCT modulator
COc1cc(C2C3CN(C)CC=C3C(C#N)=C(N)C2(C#N)C#N)ccc1OC(C)C (centres undefined),–,–,40µM,–,–
Cc1ccc(-c2csc3ncnc(-n4nc(C)cc4N)c23)cc1,–,–,–,–,-95.1
CC1CC2C3CCC4=CC(=O)C=CC4(C)[C@@]3(F)C(O)CC2(C)[C@@]1(O)C(=O)CCl (some centres undefined),·,–,·,·,·
COc1cccc(-n2c([S-])c(C(=O)Nc3ccc(S(=O)(=O)N4CCOCC4)cc3)[n+]3cc(C(N)=O)ccc23)c1,–,–,–,–,-40.6
Cc1cc(S(=O)(=O)C(CNC(=O)COc2ccccc2)c2cccs2)ccc1F (centres undefined),–,–,–,–,·
Cc1ncc2c(c1CNC(=O)/C=C/c1cccs1)CCN(C(=O)c1cc(C(C)C)on1)C2,·,·,–,·,·
CCCCn1c(=O)c2ccccc2n2c(=S)[nH]nc12,–,12.6µM,–,–,–
O=C(CN1CCN(c2ccc(O)cc2)CC1)N1CCc2ccccc21,–,8.9µM,–,–,–
O=C(Nc1ncc(S(=O)(=O)c2ccc([N+](=O)[O-])cc2)s1)c1ccc2ccccc2c1,–,–,14.1µM,–,–
CC(CCC(C)C(C)(C)C)[C@@H]1CC[C@H]2C3C[C@H](OS(O)(=S)=S)[C@H]4C[C@H](OS(O)(=S)=S)[C@@H](OS(O)(=S)=S)C[C@]4(C)[C@H]3CC[C@]12C (some centres undefined) (tested in a mixture with another compound),-59,?,–,25µM,–
COc1ccc(C2=NS(=O)(=O)N(C)C(C(=O)N3CCOCC3)=C2)cc1,–,–,–,–,–
Cc1cccc2sc(N(Cc3cccnc3)C(=O)CCOc3ccccc3)nc12,-59,–,–,–,·
COC(=O)c1ccc(CN2CCOc3ccc(CN4CCC(O)(c5cccnc5)CC4)cc3C2)cc1,·,·,–,·,·
O=S1(=O)CCN(Cc2ccccc2C(F)(F)F)CC1,–,–,–,–,–
Cn1c(SCC(=O)Nc2ccc(N3CCOCC3)cc2)nnc1-c1ccccc1,–,–,–,·,-35.2
Cc1ccc(C(=O)Nc2cnn(-c3ccc(C(=O)NCc4nc(-c5ccccc5)n[nH]4)cc3)c2)c(C)c1,·,·,–,·,·
CCN1CCS/C1=C/C=C/C1=[N+](CC)CCS1,–,–,16µM,–,–
COc1ccc(Nc2ccccc2N)cc1,–,10µM,–,–,–
S=c1[nH]nc(-c2cc(-c3ccccc3)n[nH]2)n1/N=C/C=C/c1ccco1,–,4µM,–,–,–
CN(C)S(=O)(=O)c1cc([N+](=O)[O-])ccc1N1CCCCCC1,–,–,–,–,-30.8
C=CCNC(=S)Nc1ccc(C)c(S(=O)(=O)N2CCCCC2)c1,–,–,–,–,–
COc1ccc(NC(=O)CN2CCN(c3ccc(C)cc3C)CC2)cc1,–,–,–,–,-55
COc1cccc(/C=N/Nc2ccc(C(=O)O)cc2)c1O,-73,–,–,–,–
COc1ccccc1C1CN(Cc2c(C)nc3sccn23)Cc2ccccc2O1 (centres undefined),·,·,–,·,·
COc1cccc(CN2CCC3(CC2)c2ccccc2[C@@H](NC(=O)c2ccccc2)[C@@H]3O)c1O,·,·,–,·,·
SMILES,PI4K2A inh,GLS inh,PINK1 expr mod,PGK inhibitor,CCT modulator
CC(=O)Nc1ccc(N/C=C/C(=O)c2ccc(Cl)cc2)cc1,–,–,11µM,–,–
CC(C)c1c(C(=O)N(C)Cc2cccc3ncccc23)cnn1-c1nccc(-c2ccco2)n1,·,·,–,·,·
Cc1cc(C)c(NS(=O)(=O)c2ccc(-c3cnc(C4CC4)o3)cc2)c(C)c1,–,–,–,–,·
COc1ccc(NC(=O)CN2CCN(c3c(C)cc(C)cc3C)CC2)cc1,–,–,–,–,–
O=C(O)c1ccc(N=NNc2cccc([N+](=O)[O-])c2)cc1,–,–,–,–,–
O=C(O)c1ccc(-n2cccc2/C=C2/SC(=O)N(CC(=O)N3CCCC3)C2=O)cc1,–,16µM,–,?,–
O=C(/C=C/c1ccc(F)cc1)NCC1Cc2cccc(-c3ncccn3)c2O1 (centres undefined),·,·,–,·,·
CC(=O)c1ccc(N/C=C\C(=O)c2ccc(C)cc2)cc1,–,–,–,–,–
COC(=O)c1c(NC(=O)CC2Nc3ccccc3NC2=O)sc(C)c1C (centres undefined),–,?,?,–,–
Cc1ccc2c(c1)cc(CN(C)Cc1nc(C)cs1)c(=O)n2C,·,·,–,·,·
Cc1occc1C(=O)N/N=C/c1ccc2c(c1)OCO2,-65,–,–,?,–
O=C1Nc2ccccc2Oc2cc([N+](=O)[O-])cc(Oc3ccccc3)c21,–,–,–,–,–
O=[N+]([O-])c1cccc(-c2ccc(SCc3cccnc3)nn2)c1,–,–,–,–,-76
CCCCN(CCCC)CC1OCc2ccccc2CO1,–,–,4µM,–,–
O=C(Cn1c(=O)cnc2ccccc21)Nc1ccccc1N1CCOCC1,–,–,–,–,–
CCOC(=O)/C(C(N)=NCCCO)=C(/O)c1ccccc1,–,–,14µM,–,–
CCN(CC)S(=O)(=O)c1cc([N+](=O)[O-])ccc1NNC(=O)Nc1ccc(Cl)c(Cl)c1,–,–,14µM,–,–
COC(=O)c1ccc(OC(=O)/C=C/c2ccco2)cc1,–,–,–,–,–
Cc1ccc2[nH]cc(/C=C/c3cc[n+](C)cc3)c2c1,–,–,3.5µM,–,–
N=C1/C(=C/c2ccc(-c3cccc(C(=O)O)c3)o2)C(=O)N=C2SC=C(c3ccccc3)N12,–,22µM,–,?,–
COc1ccccc1CCNc1ncnc2sc(C(=O)N3CCCN(C=O)CC3)c(C)c12,·,·,–,·,·
COc1ccc(-c2noc(CCC(=O)N3CCN(c4ccccc4C)CC3)n2)cc1,–,–,–,–,–
Cc1cc(-c2cc(F)cc3c2OC(CNC(=O)CCn2cncn2)C3)ccc1F (centres undefined),·,·,–,·,·
CCCSc1ccc2nc(-c3ccccc3)cn2c1,-68,–,–,?,–
